Bioassay records deposited in PubChem by National Center for Advancing Translational Sciences (NCATS).
In the library only some 21% were active in any assay of this set; here they are far more common.
Pf growth 48h = Primary qHTS for delayed death inhibitors of the malarial parasite plastid, 48 hour incubation. P. falciparum luciferase growth in erythrocytes, 48 h. Potency, µM (titrated, usually from 28.7 µM), most hits filed as inhibitors. actives 5.9% (n = 310,000)
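Growth was read as firefly luciferase luminescence after a 48 h, 37 C, 5% CO2 exposure of compounds to reporter-bearing P. falciparum cultures (0.1% parasitemia, 2% hematocrit final) in Albumax-supplemented RPMI 1640.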
Shiga toxin inh = A qHTS for Small Molecule Inhibitors of Shiga Toxin; Vero cells, Shiga toxin protein synthesis inhibition reporter; actives 9.2% (n = 290,000); inhibition, % at 38.7 µM; in the data active means inhibition mostly above about 28%, no sharp cut-off; inactive means mostly below about 43%
Pf growth 96h = Primary qHTS for delayed death inhibitors of the malarial parasite plastid, 96 hour incubation; actives 6.9% (n = 320,000); P. falciparum luciferase reporter growth, 96 h; Potency, µM (titrated, usually from 28.7 µM), actives largely listed as inhibitors; AID 504834, 2011
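Delayed-death screen, second-generation endpoint: infected erythrocytes, 2% hematocrit, 0.05% parasitemia final; 96 hours at 37 C, 5% CO2; luciferase detection reagent; luminescence decrease equals reduced growth.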
Giardia FBPA inh = qHTS Assay for Inhibitors of Fructose-1,6-bisphosphate Aldolase from Giardia Lamblia; Potency, µM (titrated, usually from 59.6 µM), most hits filed as inhibitors; purified Giardia FBPA; AID 2451, 2010; actives 0.71% (n = 290,000); further: nearly all actives have a fitted effect of over 55% in size
Target sequence (A8B2U2 whole entry, looked up): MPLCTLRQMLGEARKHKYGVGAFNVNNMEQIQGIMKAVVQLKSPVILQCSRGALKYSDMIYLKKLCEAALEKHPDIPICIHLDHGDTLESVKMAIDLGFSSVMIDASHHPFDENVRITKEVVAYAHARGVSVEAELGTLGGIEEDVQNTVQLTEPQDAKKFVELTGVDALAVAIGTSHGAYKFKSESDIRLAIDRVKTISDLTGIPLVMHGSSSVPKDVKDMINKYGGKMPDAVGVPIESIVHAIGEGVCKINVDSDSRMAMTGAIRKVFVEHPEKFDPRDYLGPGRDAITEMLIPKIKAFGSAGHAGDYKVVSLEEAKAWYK
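Giardia FBPA (40 nM reagent) was preincubated 10 min at RT with compound (up to 57.5 uM final), then substrate plus GAPDH/TPI/NAD/arsenate coupling system with diaphorase/resazurin was added; resorufin fluorescence (525/598 nm) was read after 20 min.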
NS1 inh = qHTS Assay for Inhibitors of Influenza NS1 Protein Function; Potency, µM (top dose mostly 46.1 µM); actives 0.4% (n = 270,000); AID 2326, 2010; calls by dose curve; further: actives are rising curves; nearly all actives have a fitted effect of over 50% in size
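Read-out: OD600 growth recovery of NS1-expressing budding yeast. Cells grown overnight at 30C in -URA glucose medium, washed, resuspended and diluted 1:100 in 2% galactose assay medium, pH 6.0. Same strain lacking NS1 served as positive control.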
CHX counter = Cycloheximide Counterscreen for Small Molecule Inhibitors of Shiga Toxin; max response, %; actives 12% (n = 300,000); cell reporter, cycloheximide protein synthesis inhibition counterscreen; in the data active means max response mostly above about 13%, no sharp cut-off; inactive means mostly below about 14%; further: read at 38.3 µM for the half of the compounds with a filed dose
Large screens that a line does not name were inactive. Unless noted, the call rests on the fitted dose curve; in most records, active means well fitted curve in the direction sought with a large enough effect; inconclusive means small, poorly fitted or top-dose-only effect, or another doubt; inactive means no such curve, though single readings can be large; an effect the other way counts as inactive or inconclusive.

C=CCNC(=O)/C(C#N)=C/c1ccccc1[N+](=O)[O-]	none
O=C(NCCOc1ccccc1F)C1CC(=O)N(c2ccc3c(c2)OCCO3)C1 (configuration not stated)	none (no result: Shiga toxin inh, Giardia FBPA inh, NS1 inh, CHX counter)
CCCCn1c2ccc(C)cc2c2nnc(SCCN3CCCCC3)nc21	Pf growth 48h 13µM, Pf growth 96h inconclusive
C=CCSc1nnc(-c2ccccc2N=Cc2c(C)[nH]n(-c3ccccc3)c2=O)c(=O)[nH]1	CHX counter 23 (no result: Pf growth 48h)
CSCc1cc(N(C)C)nc(SCc2ccc(Cl)c(Cl)c2)n1	Pf growth 48h 10µM, Pf growth 96h inconclusive
COC(=O)N1CCC2(CC1)CN(C(c1ccccc1)c1ccccc1)C2	none (no result: Pf growth 48h, Shiga toxin inh, Pf growth 96h, NS1 inh, CHX counter)
CCC(=O)Nc1ccc(Cl)c(Cl)c1	none (no result: Pf growth 48h, Shiga toxin inh, Pf growth 96h, NS1 inh, CHX counter)
CCc1cccc(NC(=O)CN(C)S(=O)(=O)c2cccs2)c1	Shiga toxin inh 71, Pf growth 96h inconclusive, CHX counter 24 (no result: NS1 inh)
O=C1N/C(=C/c2ccc(N3CCOCC3)o2)C(=O)N1c1cccc(Cl)c1	CHX counter 22
O=c1ccn(-c2cccc(C(F)(F)F)c2)nc1-c1ccn(-c2ccccc2F)n1	Pf growth 48h inconclusive, Pf growth 96h 5.86µM, Giardia FBPA inh 15.8µM
Cc1cc(NC(=O)CCC(=O)N(c2ccccc2)C(C)C(=O)NC2CCCC2)no1 (configuration not stated)	none
O=C(CNS(=O)(=O)c1ccccc1)Nc1cccc([N+](=O)[O-])c1	Pf growth 96h inconclusive
CCN(CC)CCNC(=O)c1cn(CC)c2ccc(S(=O)(=O)N3CCOCC3)cc2c1=O	Pf growth 96h inconclusive (no result: Giardia FBPA inh)
O=C(N/N=C/C(Br)=C/c1ccccc1)C(O)c1ccccc1 (configuration not stated)	Shiga toxin inh 74.1, CHX counter 44.0
Cc1cc(OCc2cc(C(=O)N(C)CCCN3CCOCC3)no2)cc(C)c1Cl	Pf growth 48h inconclusive
CN(CC(=O)Nc1ccccc1C(F)(F)F)C(=O)C1CCN(S(=O)(=O)c2ccc3c(c2)OCCO3)CC1	Pf growth 48h inconclusive (no result: Shiga toxin inh, Giardia FBPA inh, NS1 inh, CHX counter)
O=C(CN1CCOCC1)Nc1ccc(-c2nc3ccccc3[nH]2)cc1	Shiga toxin inh 76, CHX counter 27
COc1ccccc1-c1nnc(SCC(=O)Nc2ccc(N3CCOCC3)cc2)n1C	Pf growth 96h inconclusive (no result: Shiga toxin inh, Giardia FBPA inh, NS1 inh, CHX counter)
Cn1cc(CN2CCN(c3ccccc3)CC2)c2ccccc21	none
Cc1c(Cl)cccc1NC(=S)N/N=C/c1ccccc1Cl	Pf growth 96h inconclusive
C/C(CC(=O)NC12CC3CC(CC(C3)C1)C2)=N\NC(=O)c1ccc(C)cc1	Shiga toxin inh 18, CHX counter 10
c1ccc(CSc2nnc(NC3=NCCCCC3)s2)cc1	Shiga toxin inh 102, CHX counter 44
O=C(Cc1ccc(Cl)cc1)NCCc1cnc[nH]1	none
Nn1c(SCc2cn3ccsc3n2)nnc1-c1ccncc1	none
Cc1ccsc1/C=N\NC(=O)c1n[nH]c2c1CCC2	Pf growth 96h 10µM, CHX counter 11
CN(Cc1cnccn1)Cc1c(C(=O)N2CCc3ccccc3C2)nc2ccc(Cl)cn12	Pf growth 48h 12µM, Pf growth 96h inconclusive
CCN1C(=NCCCCO)N[C@@H](c2ccccc2)C(C(=O)OC)=C1C	none
COc1ccc(C2C3=C(CC(C)(C)CC3=O)N(CCN3CCOCC3)C3=C2C(=O)CC(C)(C)C3)cc1	none
O=C(Nc1ccc(S(=O)(=O)N2CCOCC2)cc1)c1ccccc1Br	Pf growth 96h inconclusive
CCOc1cc(N2CCOCC2)c(OCC)cc1NC(=O)COc1cccc(CC)c1	Pf growth 48h 10µM, Pf growth 96h inconclusive (no result: Shiga toxin inh, Giardia FBPA inh, NS1 inh, CHX counter)
O=C(CSc1ccccn1)Nc1nc2ccccc2s1	Pf growth 96h 2.9µM, CHX counter 28
CCC1(C)Cc2c(sc(NC(=S)NC(=O)c3ccccc3)c2C#N)CO1 (configuration not stated)	none
c1ccc2c(c1)CCCN2Cc1nnnn1C1CCCC1	none (no result: Pf growth 96h)
O=C(NCC1CCCO1)c1ccc(N2CCCCC2)nc1 (configuration not stated)	Shiga toxin inh 40, Pf growth 96h inconclusive, CHX counter 28
Cc1cc(C(=O)Nc2sc(C)c(-c3ccc(F)cc3)c2C(N)=O)no1	Shiga toxin inh 83.6, CHX counter 61.6
CCOc1ccc(OCCOC(=O)CNC(=O)c2ccc(Cl)cc2Cl)cc1	none (no result: Shiga toxin inh, Giardia FBPA inh, NS1 inh, CHX counter)
CCN(CC)CCCNC(=O)c1sc2nc(-c3ccc(F)cc3)cn2c1C	Pf growth 96h 13µM (no result: Pf growth 48h)
COc1ccc(-c2nnc3ccc(SCC(=O)Nc4nccs4)nn23)cc1OC	none
CCOc1ccc(S(=O)(=O)n2nc(C)c(S(=O)(=O)N3CCOCC3)c2C)cc1	Pf growth 96h inconclusive
Cc1cc(OCCSc2nnc(-c3cccs3)n2C)ccc1Cl	Pf growth 48h inconclusive, Giardia FBPA inh inconclusive
COc1ccc(C2/C=C\CN(S(=O)(=O)c3ccc(C)cc3)C(C)C(=O)N2Cc2ccc(F)cc2)cc1 (configuration not stated)	none (no result: Pf growth 48h, Pf growth 96h, NS1 inh)
COC(=O)CCCNC(=O)CC1C(=O)NCCN1Cc1ccoc1 (configuration not stated)	Pf growth 96h 13.1µM
Cc1cnc(=O)[nH]c1SCc1ccccc1F	none
O=C(Cn1ccc([N+](=O)[O-])n1)N1CCc2ccccc21	none
CCC(C)[C@H](N)c1cn([C@@H](CCCCN)C(=O)N2CCNCC2)nn1 (some centres not stated)	none
O=S(=O)(c1ccc(N2CCN(S(=O)(=O)c3ccc4c(c3)OCCO4)CC2)nc1)N1CCCC1	Pf growth 48h 13.1µM
CC1Cn2c(nc3sc4c(c3c2=O)CC(C)(C)OC4)N1CCO (configuration not stated)	none
COc1cccc2c(=O)ccoc12	CHX counter 12
COc1ccc(/C=C(\C#N)C(=O)NCc2cccs2)cc1OC	Pf growth 96h inconclusive
O=[N+]([O-])c1ccc(Sc2ccccc2)nc1	none
COC(=O)C1=C(C)N(Cc2ccccc2)C(=NCc2cc(OC)c(OC)c(OC)c2)N[C@H]1c1ccccc1	Pf growth 48h inconclusive, Pf growth 96h inconclusive
Cc1sc(Cc2nc(O)cs2)nc1-c1ccccc1	Pf growth 48h inconclusive, Giardia FBPA inh inconclusive (no result: NS1 inh)
COc1ccc(NC(=O)c2sc(SC)nc2N)cc1	CHX counter 39 (no result: Pf growth 48h)
CC(=O)Nc1nc(-c2ccc3c(c2)OCO3)cs1	Shiga toxin inh 61, CHX counter 53
